Values joined by “and” are separate entries in the source; they are usually repeats but may differ in a detail not shown here. Identical values can stand only once. Among all 5,500 compounds or so, about 2,000 (36%) were called active. Inconclusive results (about 18%) are left out. Rule as the data show it: active = normalized growth mostly below about 0.91 (no sharp cut-off); inconclusive = no clear call, values can overlap the other calls; inactive = mostly above about 0.92. The list shows a part of the results.
Assay: chemical genetic growth profiling, strain panel (AID 1159580);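 also: tested at 20 µM; growth read once vehicle control cultures reached saturation at 30 °C; 1 = growth at the plate median or of vehicle wells; lower values mean less growth of the strain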
Conditions: S. cerevisiae deletion strains, growth OD

Measured: normalized growth

CN(C)[C@@H]1C(=O)C(C(N)=O)=C(O)[C@@]2(O)C(=O)C3=C(O)c4c(O)ccc(Cl)c4[C@@H](O)[C@H]3C[C@@H]12
inactive: locus YAL013W, strain DEP1, active compounds read low 1 | locus YAL021C, strain ccr4, active compounds read low 0.971 | locus YAL026C, strain drs2, active compounds read low 1 | locus YAL030W, strain snc1, active compounds read low 0.984 | locus YBL061C, strain skt5, active compounds read low 0.98 | locus YBR009C, strain hhf1, active compounds read low 1.04 | locus YBR021W, strain FUR4, active compounds read low 0.945 | locus YBR023C, strain chs3, active compounds read low 0.982 | locus YBR171W, strain sec66, active compounds read low 0.978 | locus YBR229C, strain ROT2, active compounds read low 1 | locus YBR231C, strain swc5, active compounds read low 0.991 | locus YBR279W, strain paf1, active compounds read low 0.994 | locus YCL011C, strain gbp2, active compounds read low 1.06 | locus YCL016C, strain dcc1, active compounds read low 0.964 | locus YCL029C, strain bik1, active compounds read low 0.992 | locus YCL061C, strain MRC1, active compounds read low 0.992 | locus YCL069W, strain vba3, active compounds read low 0.997 | locus YCR088W, strain abp1, active compounds read low 0.993 | locus YDL005C, strain med2, active compounds read low 0.983 | locus YDL035C, strain GPR1, active compounds read low 1.01 | locus YDL040C, strain nat1, active compounds read low 0.992 | locus YDL074C, strain BRE1, active compounds read low 0.994 | locus YDL101C, strain DUN1, active compounds read low 1 | locus YDL134C, strain PPH21, active compounds read low 1 | locus YDL185W, strain tfp1, active compounds read low 0.984 | locus YDL192W, strain arf1, active compounds read low 0.982 | locus YDR001C, strain nth1, active compounds read low 0.977 | locus YDR069C, strain doa4, active compounds read low 0.969 | locus YDR101C, strain arx1, active compounds read low 0.999 | locus YDR137W, strain rgp1, active compounds read low 0.921 | locus YDR159W, strain sac3, active compounds read low 1.06 | locus YDR162C, strain NBP2, active compounds read low 1.02 | locus YDR195W, strain ref2 1 | locus YDR297W, strain sur2, active compounds read low 0.979 | locus YDR318W, strain mcm21, active compounds read low 0.997 | locus YDR334W, strain swr1, active compounds read low 0.95 | locus YDR335W, strain msn5, active compounds read low 0.98 | locus YDR388W, active compounds read low 0.983 | locus YDR392W, strain spt3, active compounds read low 0.854 | locus YDR502C, strain sam2, active compounds read low 0.981 | locus YEL003W, strain gim4, active compounds read low 0.98 | locus YEL037C, strain rad23, active compounds read low 0.99 | locus YEL061C, strain CIN8 (second series), active compounds read low 0.988 | locus YEL061C, strain CIN8, active compounds read low 1 | locus YER015W, strain faa2, active compounds read low 0.988 | locus YER016W, strain bim1, active compounds read low 0.994 | locus YER110C, active compounds read low 0.98 | locus YER111C, strain swi4, active compounds read low 0.994 | locus YER155C, strain BEM2 (second series), active compounds read low 0.932 | locus YER155C, strain BEM2, active compounds read low 1.01 | locus YER167W, strain BCK2, active compounds read low 1.01 | locus YFR010W, strain ubp6, active compounds read low 0.991 | locus YGL078C, strain dbp3, active compounds read low 0.988 | locus YGL086W, strain mad1, active compounds read low 0.986 | locus YGL167C, strain pmr1, active compounds read low 0.988 | locus YGL173C, strain kem1, active compounds read low 0.985 | locus YGL227W, strain vid30, active compounds read low 0.982 | locus YGL240W, strain doc1, active compounds read low 0.95 | locus YGL248W, strain PDE1, active compounds read low 0.988 | locus YGL253W, strain hxk2, active compounds read low 0.981 | locus YGR078C, strain PAC10, active compounds read low 0.989 | locus YGR135W, strain pre9, active compounds read low 0.974 | locus YGR252W, strain gcn5, active compounds read low 0.879 | locus YHR013C, strain ard1, active compounds read low 0.973 | locus YHR027C, strain rpn1, active compounds read low 0.965 | locus YHR030C, strain SLT2, active compounds read low 1 and 1.02 | locus YHR079C, strain IRE1 (second series), active compounds read low 0.976 | locus YHR079C, strain IRE1, active compounds read low 1.04 | locus YHR094C, strain hxt1, active compounds read low 0.981 | locus YHR129C, strain ARP1, active compounds read low 1.01 | locus YHR142W, strain chs7, active compounds read low 0.981 | locus YHR200W, strain rpn10, active compounds read low 0.987 | locus YIL066C, strain RNR3, active compounds read low 1.01 | locus YIL073C, strain SPO22, active compounds read low 0.992 | locus YIL125W, strain kgd1, active compounds read low 0.983 | locus YIR030C, strain dcg1, active compounds read low 0.98 | locus YJL092W, strain hpr5, active compounds read low 0.987 | locus YJL095W, strain BCK1 (second series), active compounds read low 0.98 | locus YJL095W, strain BCK1, active compounds read low 0.998 and 1.03 | locus YJL115W, strain asf1, active compounds read low 0.98 | locus YJL129C, strain trk1, active compounds read low 0.984 | locus YJL134W, strain LCB3, active compounds read low 1 | locus YJL154C, strain vps35, active compounds read low 0.976 | locus YJL164C, strain tpk1, active compounds read low 1 | locus YJL166W, strain qcr8, active compounds read low 0.93 | locus YJL168C, strain set2, active compounds read low 0.983 | locus YJL187C, strain SWE1 (second series), active compounds read low 0.995 | locus YJL187C, strain SWE1, active compounds read low 0.988 | locus YJR043C, strain POL32, active compounds read low 0.984 | locus YJR066W, strain TOR1, active compounds read low 0.97 | locus YKL009W, strain mrt4, active compounds read low 1 | locus YKL068W, active compounds read low 0.986 | locus YKL085W, strain MDH1 (second series), active compounds read low 0.975 | locus YKL085W, strain MDH1, active compounds read low 0.975 | locus YKL160W, strain elf1, active compounds read low 0.93 | locus YKL190W, strain CNB1, active compounds read low 1 | locus YKR001C, strain vps1, active compounds read low 0.976 | locus YKR026C, strain gcn3, active compounds read low 0.998 | locus YKR091W, strain srl3, active compounds read low 0.98 | locus YLL001W, strain dnm1, active compounds read low 0.921 | locus YLL026W, active compounds read low 0.983 | locus YLL041C, strain sdh2, active compounds read low 0.993 | locus YLR027C, strain aat2, active compounds read low 1.01 | locus YLR039C, strain RIC1, active compounds read low 0.995 | locus YLR058C, strain SHM2, active compounds read low 0.998 | locus YLR102C, strain apc9, active compounds read low 0.981 | locus YLR113W, strain HOG1, active compounds read low 1.03 | locus YLR221C, strain rsa3, active compounds read low 0.956 | locus YLR258W, strain gsy2, active compounds read low 0.992 | locus YLR262C, strain YPT6 (second series), active compounds read low 0.938 | locus YLR262C, strain YPT6, active compounds read low 1.01 | locus YLR268W, strain sec22, active compounds read low 0.954 | locus YLR320W, strain mms22, active compounds read low 0.947 | locus YLR330W, strain CHS5, active compounds read low 1.01 | locus YLR342W, strain FKS1 (second series), active compounds read low 0.952 | locus YLR342W, strain FKS1, active compounds read low 0.99 | locus YLR357W, strain rsc2, active compounds read low 0.93 | locus YLR370C, strain arc18, active compounds read low 0.979 | locus YLR371W, strain rom2, active compounds read low 0.976 | locus YLR384C, strain iki3, active compounds read low 0.975 | locus YLR418C, strain cdc73, active compounds read low 0.939 | locus YML016C, strain PPZ1, active compounds read low 0.999 | locus YML032C, strain rad52, active compounds read low 0.988 | locus YML120C, strain ndi1, active compounds read low 0.928 | locus YML124C, strain tub3, active compounds read low 0.982 | locus YMR058W, strain fet3, active compounds read low 0.934 | locus YMR078C, strain ctf18, active compounds read low 0.982 | locus YMR125W, strain sto1, active compounds read low 0.918 | locus YMR129W, active compounds read low 0.989 | locus YMR205C, strain PFK2, active compounds read low 0.938 | locus YMR223W, strain ubp8, active compounds read low 0.977 | locus YMR231W, strain pep5, active compounds read low 0.991 | locus YMR307W, strain GAS1, active compounds read low 1.02 | locus YNL067W, strain RPL9B, active compounds read low 0.997 | locus YNL071W, strain lat1, active compounds read low 0.992 | locus YNL128W, strain TEP1, active compounds read low 1.01 | locus YNL183C, strain NPR1, active compounds read low 0.966 | locus YNL209W, strain ssb2, active compounds read low 0.975 | locus YNL233W, strain BNI4, active compounds read low 0.993 | locus YNL248C, strain rpa49, active compounds read low 0.956 | locus YNL250W, strain rad50, active compounds read low 0.99 | locus YNL271C, strain bni1, active compounds read low 0.983 | locus YNL298W, strain CLA4, active compounds read low 0.993 | locus YNL307C, strain MCK1, active compounds read low 0.994 | locus YNL322C, strain KRE1 (second series), active compounds read low 0.98 | locus YNL322C, strain KRE1, active compounds read low 0.999 | locus YNR049C, strain mso1, active compounds read low 0.978 | locus YNR052C, strain pop2, active compounds read low 0.998 | locus YOL012C, strain htz1 0.761 | locus YOL147C, strain pex11, active compounds read low 0.983 | locus YOR001W, strain rrp6, active compounds read low 1.05 | locus YOR061W, strain CKA2, active compounds read low 1 | locus YOR069W, strain VPS5, active compounds read low 1 | locus YOR070C, strain gyp1, active compounds read low 1.01 | locus YOR080W, strain dia2, active compounds read low 0.981 | locus YOR083W, strain WHI5, active compounds read low 0.941 | locus YOR106W, strain vam3, active compounds read low 0.942 | locus YOR136W, strain idh2, active compounds read low 0.979 | locus YOR144C, strain elg1, active compounds read low 0.986 | locus YOR184W, strain ser1, active compounds read low 0.995 | locus YOR231W, strain MKK1, active compounds read low 1.04 | locus YOR265W, strain rbl2, active compounds read low 0.982 | locus YOR270C, strain vph1, active compounds read low 0.966 | locus YOR290C, strain snf2, active compounds read low 0.958 | locus YOR316C, strain cot1, active compounds read low 0.982 | locus YPL051W, strain arl3, active compounds read low 0.973 | locus YPL055C, strain LGE1, active compounds read low 0.992 | locus YPL078C, strain atp4, active compounds read low 0.934 | locus YPL106C, strain sse1, active compounds read low 0.911 | locus YPL240C, strain hsp82, active compounds read low 0.993 | locus YPL256C, strain CLN2, active compounds read low 1.02 | locus YPR119W, strain clb2, active compounds read low 0.983 | locus YPR141C, strain kar3, active compounds read low 0.981 | locus YPR163C, strain tif3, active compounds read low 0.98 | locus YPR167C, strain met16, active compounds read low 0.985 | strain wtn01, active compounds read low 0.955
